From PubChem BioAssay (EPA / NIEHS)
Where “and” joins values, the source holds several entries; their conditions need not be identical. Equal values may be shown once. Where a structure was tested more than once in an assay, its records may differ in their call. Calls of active or inactive are those of the source. The calls were made as follows: active = hit-call score of the fitted dose curve at least 0.9, where 1 is the maximum; inactive = score below 0.9.

Experiment: BSK_hDFCGF_SRB: Viability Assessment in the BioMAP Diversity Plus: hDFCGF Assay (AID 2283061)
Conditions: primary human foreskin fibroblasts
Method: BSK_hDFCGF is a cell-based, multiplexed-readout assay that uses foreskin fibroblast, a human skin primary cell, with measurements taken at 24 hours after chemical dosing in a 96-well plate.BSK_hDFCGF_SRB is an assay component measured in the BSK_hDFCGF assay. It measures 0.1% sulforhodamine related to cell death using Sulforhodamine staining technology.Data from the assay component BSK_hDFCGF_SRB was analyzed into 1 assay endpoint. This assay endpoint, BSK_hDFCGF_SRB, was analyzed with bidirectional fitting relative to DMSO as the negative control and baseline of activity. Using a type of viability reporter, gain or loss-of-signal activity can be used to understand changes in the signaling. Furthermore, this assay endpoint can be referred to as a primary readout, because this assay has produced multiple assay endpoints where this one serves a signaling function. To generalize the intended target to other relatable targets, this assay endpoint is annotated to the cell morphology intended target family, where the subfamily is cell conformation.
The levels of cell surface (or secreted, indicated by the prefix "s") biomarker endpoints were measured by ELISA. Overt cytotoxicity to cells in confluent adherent cultures (all systems other than the BT system) was assessed by measuring total protein levels using sulforhodamine B (SRB) staining in parallel cultures at the time of biomarker measurements, indicated as SRB endpoints. For proliferation assays for adherent cell types, individual cell types are cultured at sub-confluence and relative cell numbers quantified by SRB staining at time points optimized for each system (48 h: 3C and CASM3C systems; 72 h: BT and HDF3CGF systems; 96 h: SAg system). SRB was performed by staining cells with 0.1% SRB after fixation with 10% TCA and reading wells at 560 nm.Viability and proliferation of PBMC (T cells) was quantified by Alamar Blue reduction for the SAg and BT systems. For PBMC viability (referred to as PBMC Cytotoxicity within the assay endpoint names), cells were plated (75,000/well in a 96-well plate) and then chemical samples added for 1 h before addition of activators, SEB and TSST-1 (20 ng/mL final concentration each). Cells were incubated for 90 h. Then, Alamar Blue (20 uL/well) (Invitrogen, Cat DAL1100) was added for 6 h, and the plates were read with a fluorescence microplate reader at 546/580 nm (excitation/emission). For PBMC proliferation, cells were plated and activated as above but incubated for only 16 h prior to addition of Alamar Blue. Plates were read after 6 h.

| SMILES | outcome | AC50 |
| --- | --- | --- |
| O=C(O)COc1ccc(Cl)cc1Cl | inactive | – |
| [2H]C1([2H])[n+]2ccccc2-c2cccc[n+]2C1([2H])[2H] | inactive | – |
| ClC1C(Cl)C(Cl)C(Cl)C(Cl)C1Cl (stereo not given) | inactive | – |
| COC(=O)c1ccccc1CS(=O)(=O)NC(=O)Nc1nc(OC)cc(OC)n1 | inactive | – |
| CCCN(CCOc1c(Cl)cc(Cl)cc1Cl)C(=O)n1ccnc1 | – | 16 µM (active) |
| CCC(C)(C)C(=O)OC1=C(c2ccc(Cl)cc2Cl)C(=O)OC12CCCCC2 | – | 11.4 µM (active) |
| O=C(O)C(F)(F)C(F)(F)C(F)(F)C(F)(F)C(F)(F)C(F)(F)C(F)(F)F | inactive | 1.5 µM (active) |
| N#Cc1c(Cl)c(Cl)c(Cl)c(C#N)c1Cl | – | 0.148 µM (active) |
| CNC(=O)CSP(=S)(OC)OC | inactive | – |
| CNC(=O)/C=C(\C)OP(=O)(OC)OC | inactive | – |
| CC(C)(C)C(O)C(Oc1ccc(Cl)cc1)n1cncn1 (stereo not given) | inactive | – |
| C#CCN1C(=O)COc2cc(F)c(N3C(=O)C4=C(CCCC4)C3=O)cc21 | inactive | – |
| COP(=O)(OC)OC=C(Cl)Cl | inactive | – |
| CNC(=O)Oc1cccc(N=CN(C)C)c1 | inactive | – |
| O=S1OCC2C(CO1)C1(Cl)C(Cl)=C(Cl)C2(Cl)C1(Cl)Cl (stereo not given) | – | 26.7 µM (active) |
| Cc1cc(C)nc(NC(=O)NS(=O)(=O)c2ccccc2C(=O)OC2COC2)n1 | inactive | – |
| O=C(Nc1ccccc1)Nc1cnns1 | inactive | – |
| CCc1ccc(C(=O)NN(C(=O)c2cc(C)cc(C)c2)C(C)(C)C)cc1 | inactive | – |
| Oc1cc(Cl)ccc1Oc1ccc(Cl)cc1Cl | – | 13.1 µM (active) and 9.31 µM (active) and 17 µM (active) |

| SMILES | outcome | AC50 |
| --- | --- | --- |
| CCS(=O)(=O)c1cccnc1S(=O)(=O)NC(=O)Nc1nc(OC)cc(OC)n1 | inactive | – |
| COc1nn(CSP(=S)(OC)OC)c(=O)s1 | inactive | – |
| O=C(NC(=O)c1c(F)cccc1F)Nc1ccc(OC(F)(F)C(F)OC(F)(F)F)c(Cl)c1 (stereo not given) | inactive | – |
| CC1(c2ccc(Oc3ccccc3)cc2)OC(=O)N(Nc2ccccc2)C1=O (stereo not given) | inactive | – |
| OCCOc1ccccc1 | inactive | – |
| CCOc1nc(NC)nc(NC(=O)NS(=O)(=O)c2ccccc2C(=O)OC)n1 | inactive | – |
| O=C(O)CCCOc1ccc(Cl)cc1Cl | inactive | – |
| CCC(C)(NC(=O)c1cc(Cl)c(C)c(Cl)c1)C(=O)CCl (stereo not given) | – | 7.6 µM (active) |
| O=S(=O)(O)C(F)(F)C(F)(F)C(F)(F)C(F)(F)C(F)(F)C(F)(F)C(F)(F)C(F)(F)F | inactive | 20 µM (active) |
| CCOC1Oc2ccc(OS(C)(=O)=O)cc2C1(C)C (stereo not given) | inactive | – |
| COC(=O)c1ccccc1S(=O)(=O)NC(=O)Nc1nc(C)nc(OC)n1 | inactive | – |
| CNC(=O)Oc1ccccc1OC(C)C | inactive | – |
| COP(=S)(OC)Oc1ccc(SC)c(C)c1 | inactive | – |
| CN1CSC(=S)N(C)C1 | inactive | – |
| CCOCN(C(=O)CCl)c1c(C)cccc1CC | inactive | – |
| CCCN(CCC)c1c([N+](=O)[O-])cc(C(F)(F)F)cc1[N+](=O)[O-] | – | 30.9 µM (active) |
| CC1(C)C(C=C(Cl)Cl)C1C(=O)OC(C#N)c1ccc(F)c(Oc2ccccc2)c1 (stereo not given) | – | 31.1 µM (active) |
| CC[C@H](C)[C@H]1O[C@]2(C=C[C@@H]1C)C[C@@H]1C[C@@H](C/C=C(\C)[C@@H](O[C@H]3C[C@H](OC)[C@@H](O[C@H]4C[C@H](OC)[C@@H](O)[C@H](C)O4)[C@H](C)O3)[C@@H](C)/C=C/C=C3\CO[C@@H]4[C@H](O)C(C)=C[C@@H](C(=O)O1)[C@]34O)O2 (tested in a mixture with another compound) | – | 6.68 µM (active) |
| CC(C)N(C(=O)COc1nnc(C(F)(F)F)s1)c1ccc(F)cc1 | inactive | – |
